From PubChem BioAssay AID1159580 (chemical genetic matrix, 2015)
In all, about 5,500 compounds went through this assay and about 2,000 (36%) were called active. Another 18% or so got no clear call; they are omitted. The list shows a part of the results. Values without a mark were called inactive. No stated cut-off is given here; in the data, active means normalized growth mostly below about 0.91 (no sharp cut-off); inconclusive means no clear call, values can overlap the other calls; inactive means mostly above about 0.92.

Test: chemical genetic growth profiling, strain panel (AID 1159580);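 further: tested at 20 µM; growth read once vehicle control cultures reached saturation at 30 °C; 1 = growth at the plate median or of vehicle wells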
Settings: growth OD

Work on `Cc1cc(/C=C/c2ccc3cc(N(C)C)ccc3[n+]2C)c(C)n1-c1ccccc1` yielded a normalized growth (S. cerevisiae deletion strains, locus YJR066W, strain TOR1, stronger effect = lower value) of 0.948, a normalized growth (S. cerevisiae deletion strains, locus YKL068W, stronger effect = lower value) of 1.03 and a normalized growth (S. cerevisiae deletion strains, locus YKL085W, strain MDH1 (second series), stronger effect = lower value) of 1.03. The normalized growth (S. cerevisiae deletion strains, locus YKL085W, strain MDH1, stronger effect = lower value) was 1.03, the normalized growth (S. cerevisiae deletion strains, locus YKL160W, strain elf1, stronger effect = lower value) was 0.829 (active) and the normalized growth (S. cerevisiae deletion strains, locus YKL190W, strain CNB1, stronger effect = lower value) was 0.692 (active). The normalized growth (S. cerevisiae deletion strains, locus YKR001C, strain vps1, stronger effect = lower value) was 0.987, the normalized growth (S. cerevisiae deletion strains, locus YKR026C, strain gcn3, stronger effect = lower value) was 1.01 and the normalized growth (S. cerevisiae deletion strains, locus YKR091W, strain srl3, stronger effect = lower value) was 1.02. The normalized growth (S. cerevisiae deletion strains, locus YLL001W, strain dnm1, stronger effect = lower value) was 0.934, the normalized growth (S. cerevisiae deletion strains, locus YLL026W, stronger effect = lower value) was 0.926 (active) and the normalized growth (S. cerevisiae deletion strains, locus YLL041C, strain sdh2, stronger effect = lower value) was 1.03. For the same molecule, the normalized growth (S. cerevisiae deletion strains, locus YLR027C, strain aat2, stronger effect = lower value) was 0.909 (active), the normalized growth (S. cerevisiae deletion strains, locus YLR039C, strain RIC1, stronger effect = lower value) was 0.703 and the normalized growth (S. cerevisiae deletion strains, locus YLR058C, strain SHM2, stronger effect = lower value) was 0.887 (active). The normalized growth (S. cerevisiae deletion strains, locus YLR102C, strain apc9, stronger effect = lower value) was 1.01, the normalized growth (S. cerevisiae deletion strains, locus YLR113W, strain HOG1, stronger effect = lower value) was 1.02 and the normalized growth (S. cerevisiae deletion strains, locus YLR221C, strain rsa3, stronger effect = lower value) was 0.905 (active). The normalized growth (S. cerevisiae deletion strains, locus YLR258W, strain gsy2, stronger effect = lower value) was 0.986, the normalized growth (S. cerevisiae deletion strains, locus YLR262C, strain YPT6 (second series), stronger effect = lower value) was 0.717 (active) and the normalized growth (S. cerevisiae deletion strains, locus YLR262C, strain YPT6, stronger effect = lower value) was 0.776. The normalized growth (S. cerevisiae deletion strains, locus YLR268W, strain sec22, stronger effect = lower value) was 0.919, the normalized growth (S. cerevisiae deletion strains, locus YLR320W, strain mms22, stronger effect = lower value) was 0.797 (active) and the normalized growth (S. cerevisiae deletion strains, locus YLR330W, strain CHS5, stronger effect = lower value) was 1. For the same molecule, the normalized growth (S. cerevisiae deletion strains, locus YLR342W, strain FKS1 (second series), stronger effect = lower value) was 0.774 (active), the normalized growth (S. cerevisiae deletion strains, locus YLR342W, strain FKS1, stronger effect = lower value) was 0.832 (active) and the normalized growth (S. cerevisiae deletion strains, locus YLR357W, strain rsc2, stronger effect = lower value) was 1.09. The normalized growth (S. cerevisiae deletion strains, locus YLR370C, strain arc18, stronger effect = lower value) was 0.986, the normalized growth (S. cerevisiae deletion strains, locus YLR371W, strain rom2, stronger effect = lower value) was 1.02 and the normalized growth (S. cerevisiae deletion strains, locus YLR384C, strain iki3, stronger effect = lower value) was 1. For the same molecule, the normalized growth (S. cerevisiae deletion strains, locus YLR418C, strain cdc73, stronger effect = lower value) was 0.385 (active), the normalized growth (S. cerevisiae deletion strains, locus YML016C, strain PPZ1, stronger effect = lower value) was 0.906 (active) and the normalized growth (S. cerevisiae deletion strains, locus YML032C, strain rad52, stronger effect = lower value) was 0.947. For the same molecule, the normalized growth (S. cerevisiae deletion strains, locus YML120C, strain ndi1, stronger effect = lower value) was 0.93, the normalized growth (S. cerevisiae deletion strains, locus YML124C, strain tub3, stronger effect = lower value) was 1.02 and the normalized growth (S. cerevisiae deletion strains, locus YMR058W, strain fet3, stronger effect = lower value) was 0.863 (active). The normalized growth (S. cerevisiae deletion strains, locus YMR078C, strain ctf18, stronger effect = lower value) was 1.02, the normalized growth (S. cerevisiae deletion strains, locus YMR125W, strain sto1, stronger effect = lower value) was 0.819 (active) and the normalized growth (S. cerevisiae deletion strains, locus YMR129W, stronger effect = lower value) was 0.874 (active). It also gave a normalized growth (S. cerevisiae deletion strains, locus YMR205C, strain PFK2, stronger effect = lower value) of 1.04, a normalized growth (S. cerevisiae deletion strains, locus YMR223W, strain ubp8, stronger effect = lower value) of 0.949 and a normalized growth (S. cerevisiae deletion strains, locus YMR231W, strain pep5, stronger effect = lower value) of 1.01. The normalized growth (S. cerevisiae deletion strains, locus YMR307W, strain GAS1, stronger effect = lower value) was 0.583 (active), the normalized growth (S. cerevisiae deletion strains, locus YNL067W, strain RPL9B, stronger effect = lower value) was 0.842 (active) and the normalized growth (S. cerevisiae deletion strains, locus YNL071W, strain lat1, stronger effect = lower value) was 0.762 (active). The normalized growth (S. cerevisiae deletion strains, locus YNL128W, strain TEP1, stronger effect = lower value) was 0.202 (active), the normalized growth (S. cerevisiae deletion strains, locus YNL153C, strain GIM3, stronger effect = lower value) was 0.709 (active) and the normalized growth (S. cerevisiae deletion strains, locus YNL183C, strain NPR1, stronger effect = lower value) was 0.962. The normalized growth (S. cerevisiae deletion strains, locus YNL209W, strain ssb2, stronger effect = lower value) was 0.848 (active), the normalized growth (S. cerevisiae deletion strains, locus YNL233W, strain BNI4, stronger effect = lower value) was 0.749 (active) and the normalized growth (S. cerevisiae deletion strains, locus YNL248C, strain rpa49, stronger effect = lower value) was 0.714 (active). The normalized growth (S. cerevisiae deletion strains, locus YNL250W, strain rad50, stronger effect = lower value) was 1.02, the normalized growth (S. cerevisiae deletion strains, locus YNL271C, strain bni1, stronger effect = lower value) was 1.02 and the normalized growth (S. cerevisiae deletion strains, locus YNL298W, strain CLA4, stronger effect = lower value) was 1.01. The normalized growth (S. cerevisiae deletion strains, locus YNL307C, strain MCK1, stronger effect = lower value) was 0.863 (active), the normalized growth (S. cerevisiae deletion strains, locus YNL322C, strain KRE1 (second series), stronger effect = lower value) was 1.01 and the normalized growth (S. cerevisiae deletion strains, locus YNL322C, strain KRE1, stronger effect = lower value) was 0.686 (active). For the same molecule, the normalized growth (S. cerevisiae deletion strains, locus YNR049C, strain mso1, stronger effect = lower value) was 1.01, the normalized growth (S. cerevisiae deletion strains, locus YNR052C, strain pop2, stronger effect = lower value) was 0.731 (active) and the normalized growth (S. cerevisiae deletion strains, locus YOL006C, strain TOP1, stronger effect = lower value) was 0.382 (active). The normalized growth (S. cerevisiae deletion strains, locus YOL012C, strain htz1) was 0.461, the normalized growth (S. cerevisiae deletion strains, locus YOL147C, strain pex11, stronger effect = lower value) was 0.999 and the normalized growth (S. cerevisiae deletion strains, locus YOR001W, strain rrp6, stronger effect = lower value) was 0.954. For the same molecule, the normalized growth (S. cerevisiae deletion strains, locus YOR061W, strain CKA2, stronger effect = lower value) was 0.909, the normalized growth (S. cerevisiae deletion strains, locus YOR069W, strain VPS5, stronger effect = lower value) was 0.995 and the normalized growth (S. cerevisiae deletion strains, locus YOR070C, strain gyp1, stronger effect = lower value) was 0.91 (active). The normalized growth (S. cerevisiae deletion strains, locus YOR080W, strain dia2, stronger effect = lower value) was 0.892 (active), the normalized growth (S. cerevisiae deletion strains, locus YOR083W, strain WHI5, stronger effect = lower value) was 0.804 (active) and the normalized growth (S. cerevisiae deletion strains, locus YOR106W, strain vam3, stronger effect = lower value) was 0.754 (active). It also gave a normalized growth (S. cerevisiae deletion strains, locus YOR136W, strain idh2, stronger effect = lower value) of 0.997, a normalized growth (S. cerevisiae deletion strains, locus YOR144C, strain elg1, stronger effect = lower value) of 1 and a normalized growth (S. cerevisiae deletion strains, locus YOR184W, strain ser1, stronger effect = lower value) of 0.928. The normalized growth (S. cerevisiae deletion strains, locus YOR231W, strain MKK1, stronger effect = lower value) was 1.01, the normalized growth (S. cerevisiae deletion strains, locus YOR265W, strain rbl2, stronger effect = lower value) was 0.92 (active) and the normalized growth (S. cerevisiae deletion strains, locus YOR270C, strain vph1, stronger effect = lower value) was 0.728 (active). The normalized growth (S. cerevisiae deletion strains, locus YOR290C, strain snf2, stronger effect = lower value) was 0.947, the normalized growth (S. cerevisiae deletion strains, locus YOR316C, strain cot1, stronger effect = lower value) was 1.01 and the normalized growth (S. cerevisiae deletion strains, locus YPL051W, strain arl3, stronger effect = lower value) was 0.914 (active). For the same molecule, the normalized growth (S. cerevisiae deletion strains, locus YPL078C, strain atp4, stronger effect = lower value) was 0.96, the normalized growth (S. cerevisiae deletion strains, locus YPL106C, strain sse1, stronger effect = lower value) was 0.468 (active) and the normalized growth (S. cerevisiae deletion strains, locus YPL240C, strain hsp82, stronger effect = lower value) was 1.01. The normalized growth (S. cerevisiae deletion strains, locus YPL256C, strain CLN2, stronger effect = lower value) was 1.02, the normalized growth (S. cerevisiae deletion strains, locus YPR119W, strain clb2, stronger effect = lower value) was 1.01 and the normalized growth (S. cerevisiae deletion strains, locus YPR141C, strain kar3, stronger effect = lower value) was 1.04. The normalized growth (S. cerevisiae deletion strains, locus YPR163C, strain tif3, stronger effect = lower value) was 1.01, the normalized growth (S. cerevisiae deletion strains, locus YPR167C, strain met16, stronger effect = lower value) was 0.989 and the normalized growth (S. cerevisiae deletion strains, strain wtn01, stronger effect = lower value) was 0.775 (active). The normalized growth (S. cerevisiae strains, strain wild type, stronger effect = lower value) was 0.484 (active).
